Laboratory results: PubChem BioAssay
Activity calls are given as the source filed them.

Experiment: basal S. cerevisiae growth modulation, no modifier, primary screen, OD600, strain BY4716, 24 h, basal condition (AID 1173)
Settings: OD600, 24 h, higher = more signal, called active from +8 up or from −8 down

Row | SMILES | z-score
1 | NC(=O)[C@@]1(Cc2ccccc2)COC(c2ccc(OCCCO)cc2)=N1 | 0.539 (inactive)
2 | CCOC(=O)C[C@H]1[C@H](OC(=O)c2ccc(C(=O)c3ccccc3)cc2)[C@@H](NC(=O)c2ccc3ccccc3n2)c2cc(OCCCO)ccc2N1C(=O)Cc1ccc(OC)cc1 | 1.03 (inactive)
3 | COC(=O)[C@@H]1N=C(c2ccc(OCCCO)cc2)O[C@@H]1c1ccccc1 | -2.99 (inactive)
4 | CCOc1cc(C(O)C2C=CC3C(=O)NC(=O)C3N2Nc2ccc(Cl)cc2Cl)ccc1O (stereo not drawn) | 0.203 (inactive)
5 | CCOC(=O)C=Cc1cccc(C)c1O | -10.7 (active)
6 | COC(=O)[C@@]1(Cc2ccc(OC)cc2)[C@H]2c3cc(C(=O)N4CCCC4)n(CCO)c3C[C@H]2CN1C(=O)c1ccccc1 | 0.91 (inactive)
7 | CC1=C2[C@@H](CCc3ccccc3)OB(O)C[C@@H]2[C@@H]2C(=O)N(Cc3ccccc3)C(=O)[C@@H]2C1 | -4.86 (inactive)
8 | C=CC[C@@H](OC(=O)Nc1ccc(SC)cc1)c1ccc(O)c(F)c1 | -15.5 (active)
9 | COCCCNC(=O)[C@@]1(CCC(=O)OC(C)(C)C)N=C(c2ccc(OCCCO)cc2)O[C@H]1c1ccccc1N=[N+]=[N-] | -0.497 (inactive)
10 | CCOC(=O)C[C@H]1[C@H](OC(=O)c2cc3ccccc3oc2=O)[C@@H](NC(=O)CC(C)C)c2cc(OCCCO)ccc2N1C(=O)c1ccc2ccccc2n1 | 0.738 (inactive)
11 | Cc1ccc(C(C)CC(O)C2C=CC3C(=O)N(c4ccccc4)C(=O)C3N2Nc2ccccc2)o1 (stereo not drawn) | -2.27 (inactive)
12 | CN(C)c1ccc(C(O)C2C=CC3C(=O)NC(=O)C3N2Nc2ccccn2)cc1 (stereo not drawn) | 1.03 (inactive)
13 | CCCCN1CC=CC23O[C@@H]4/C=C\CCCOC(=O)C4[C@H]2C(=O)N(CCO)[C@@H]3C1=O (stereo partly drawn) | 0.291 (inactive)
14 | COc1ccc([Si](C)(C)[C@@H]2[C@@H](CCO)O[C@]3(C(=O)N(Cc4ccccc4)c4ccc(N5C(=O)c6cccc7cccc5c67)cc43)[C@H]2C)cc1 | 0.282 (inactive)
15 | Oc1ccc2cc[n+](Cc3cc4c(cc3Br)OCO4)cc2c1 | -0.72 (inactive)
16 | CCCNC(=O)[C@@H]1c2ccccc2C(=O)N(Cc2ccc(OC(F)(F)F)cc2)[C@H]1c1ccc(CO)cc1 | 0.0357 (inactive)
17 | COCCOC(=O)N1C(=O)[C@@]2(c3cc(C#CC4=CCCCC4)ccc31)[C@H](c1ccccc1OCCO)N1[C@H](c3ccccc3)[C@H](c3ccccc3)OC(=O)[C@H]1[C@@H]2C(=O)NC[C@H](O)c1ccccc1 | 0.861 (inactive)
18 | O=C1N(CCS(=O)(=O)c2ccccc2)c2ccccc2[C@H]2OC(c3ccc(OCCCO)cc3)=N[C@@]12Cc1ccccc1 | -0.148 (inactive)
19 | [N-]=[N+]=Nc1ccccc1C[C@]1(C(=O)NCCN2CCOCC2)COC(c2ccc(OCCCO)cc2)=N1 | -1.84 (inactive)
20 | C=CC[C@@]1(C(=O)NCCCOC)N=C(c2ccc(OCCCO)cc2)O[C@@H]1c1ccccc1N=[N+]=[N-] | -0.537 (inactive)
21 | COC(=O)C1=CC(CCCO)=CC(c2ccc(CN3CCCC3)cc2)N(Cc2cccc(OC(F)(F)F)c2)C=C1C(=O)OC (stereo not drawn) | -1.54 (inactive)
22 | CCCC=C(CCC)[C@@H](NC(=O)c1cccs1)c1ccc(C(=O)OC)cc1 | 1.07 (inactive)
23 | CC1=C2[C@@H](CCc3ccccc3)OB(O)C[C@@H]2[C@@H]2C(=O)N(C)C(=O)[C@@H]2C1 | -2.36 (inactive)
24 | COCCOC(=O)N1C(=O)[C@@]2(c3cc(C#CC4(O)CCCCCC4)ccc31)[C@H](c1ccc(O)cc1)N1[C@H](c3ccccc3)[C@H](c3ccccc3)OC(=O)[C@H]1[C@@H]2C(=O)N1CCN(c2ncccn2)CC1 | -0.31 (inactive)
25 | COC(=O)[C@@]1(Cc2ccc(F)cc2)[C@H]2c3cc(C(=O)N(C)C)n(Cc4ccc(OC(F)(F)F)cc4)c3C[C@H]2CN1C(=O)c1ccccc1 | 0.825 (inactive)
26 | C=CCNC(=O)[C@H]1[C@@H]2C(=O)O[C@@H](c3ccccc3)[C@@H](c3ccccc3)N2[C@@H](c2ccccc2OCCO)[C@]12C(=O)N(C(=O)OCCOC)c1ccc(C#CC3(O)CCCCCC3)cc12 | -0.0911 (inactive)
27 | C=C(COC)/C(=C/C[C@H](OC(=O)c1ccncc1)c1ccccc1OCCO)c1cc(C(=O)OC)ccc1OC | -0.0515 (inactive)
28 | CC(C)c1ccc(NN2C(C(O)c3ccc(C#N)cc3)C=CC3C(=O)N(c4ccccc4)C(=O)C32)cc1 (stereo not drawn) | -1.67 (inactive)
